# Source: PubChem BioAssay AID1159506 (National Center for Advancing Translational Sciences (NCATS), 2015)
# Over roughly 59,000 sequences, the read-out has its median near -0.00055; the lowest 2% begin near -2. This excerpt belongs to a sample that is enriched for the lowest values.
# Test: Identification of proteins required for the processing of the EWS-FLI1 nascent transcript;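 note: robust z of luciferase light less the median z of siRNAs with the same seed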
# Details: TC32 Ewing sarcoma NR0B1-luc vs CMV-luc (EWS-FLI1 target promoter against control promoter), 48 h; screened at 20 nM (by protocol)
# How it was run: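 Readout: OneGlo luminescence, 48 h post-transfection, TC32-NR0B1-luc vs TC32-CMV-luc in parallel. siRNA 20 nM final, RNAiMax lipid, 600 cells/well; z-score-MAD transformed, then seed-adjusted.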
row,Sequence,seed-corrected z-score
1,UAUGUAACAGGAUCCUGCC against RFC1,0.0202
2,UUGAUUCGCAACCAUAGCC against BTBD7,-2.52
3,UCGCUAUCCAUAUCAGAGG against GOLGA4,1.24
4,UAUAGAGGAAAGCUAUGCC against ERCC6L,0.528
5,UUUCUUCCAACGCAGUCUG against MRPS23,-2.67
6,AUAGGUUCCUCUAUAUGUG against ZNF396,1.53
7,AAUUCUUCAAAACUAACUU against S100G,0.467
8,UACAGAUAAACGAUGAUGC against TMEM104,-0.0479
9,AACUUUUCACUGGUGACCC against C7orf55,-0.00837
10,ACUUGUAACAGAUCAGCUC against TKFC,0.791
11,AUAGGUUUGUGAUCCAACC against AAED1,0.186
12,UGAAGUUCAGGUUCGUAAC against TBPL1,-2.64
13,UAAAGGGUUGUGGGAAAUG against LRRC30,-1.26
14,AUAGUUGCGGAUGAAGUCU against KAZN,-3.51
15,UUGGGUGCAAGAAUGUCCA against CHTF18,-2.47
16,UUAGUUGCACCCAAAUCCA against CCDC17,-2.22
17,UCAUUCACUAUCACUUGUC against ZNF35,-1.13
18,AAAUUCGUAAGCUCUGUGG against C2orf70,1.37
19,AUCCCUUCAAUGGCCAUCC against ECHDC2,-0.995
20,UAAUAUGAUGUCUUCAACC against GABRQ,0.559
21,UAAGCUAUUUCCUCGGCUC against MTCH2,0.402
22,AAAGAAGUAGAGGUAGGAC against OR6T1,0.724
23,UUAAUCGGCACAGCUGUUC against RSBN1,-0.543

row,Sequence,seed-corrected z-score
1,UACGUGAGCUGUGAUGAGC against IRF4,-0.522
2,UGCUCUAUCUCUGUCAGGG against RORC,0.626
3,UGUUCCUUUAUUGUAGCCC against ALG13,0.155
4,AUCUAUCUGACCCAAAUCC against HNRNPH1,-2.26
5,UCCAGUUGUUCAAUCAUGG against CNTROB,-2.47
6,UUCCUAAUAAACCCAGCGC against SOWAHD,-0.0823
7,UUUGUAAUCAUACGGACAG against ZFAND5,0.868
8,UAGGAGCAGAGGAAUCUUC against SLC35F4,0.0717
9,UCCGUGAGAACUCAUAAGG against TG,-0.13
10,UUCUUUUUCAAACAGCUCU against ISY1,-1.17
11,AAUGCUAUAAAAUCCGUGG against C11orf95,0.671
12,UUCUGAUUCCCAAACAGUG against COMMD8,-1.88
13,UCGGUUGAAACAUUUGUGG against IPO11,0.941
14,UAGGUAAGGACGGAAACGC against ZPBP2,0.591
15,AUGGGAAUUAUGUCGGUUG against SCEL,0.236
16,UUGUGGUUUAGGGUUUUCU against YBX1,-2.1
17,AGAAUUCUGAGGGCGGAGC against UCN2,-0.561
18,ACAGCAAGCAUUCAGAGUC against MMS19,0.146
19,AUGUAUUCCAUUCUCACCG against GRSF1,-4.16
20,UUAGCUAGAGUUUUCAACC against MLLT11,0.312
21,UAUGAUACACUGGUAGGGU against ZNF684,-2.38
22,AACUCUUCACGUACUAGCC against PKD2,0.287
23,AAAGUAAAGAUAUGCGUGU against TBX21,1.07

row,Sequence,seed-corrected z-score
1,UAAAGAUUACCUGAGACCG against FBXO36,0.489
2,UCUGUCUCCGCUUGGAGUG against FOS,0.622
3,UACCCAUCCGCAUCACUGC against CD320,0.0894
4,UACAUUGAAGCCUAUGGUU against ARF5,0.767
5,UUUCAGCUUAGGAAAGGCA against KRTDAP,-4.29
6,UCAUGUAUUGCUGGGUGGG against LETMD1,-2.04
7,UCUCGGAUCAUGAUGUUGU against PIK3CD,0.452
8,UAAUUGACCUGUACGCUCG against GATM,0.156
9,UAAAUCUGCUCUCCUUUCC against LY86,0.785
10,UAUGAUUUAAUCACCUCCU against LOC653513,0.00911
11,UCUCUGUAUGUGACUGUGA against SNRPD3,-2.85
12,UAUCGAAGAUAAAUCAGCC against SLC7A11,0.269
13,UAUUGUGCAAUUUGGUGGG against KLF13,0.422
14,AAUCAGUCAGGUAAAUGCC against ENTPD1,0.248
15,UAUUUAUUGCGAGAAUCAG against CLCN4,-3.96
16,UUCUCCAUCAAAUUAGCCG against LIN52,0.578
17,AAAGGAUCUCUCUGUAUUU against SNTN,1.99
18,UAUAAGUCUGGGAUAUCUG against CATSPERD,-0.549
19,UAGAUUUUAAACAUCCUUG against FAS,0.417
20,UGCAGAUGCGGAAAGCUGC against LOC388692,0.336
21,UUCUUACACCUGACGAAGC against WNT5B,0.217
22,UUCAUGUGAACUUACAGUU against UQCRHL,0.0588
23,UCUUCGUCAUCGUUCAUUC against ZC3H4,-2.37

row,Sequence,seed-corrected z-score
1,AAUAUCCCAAUGUUCAUGC against FHDC1,-2.13
2,UAGCCUAUGGUACAAGUUC against ERVFRD-1,0.353
3,UCUGCACUUGUCAAUAUCC against MED10,-0.53
4,UUGUUUACAAUUGAAACUC against RPS7,2.49
5,UGCUGAAUGAGGUACGUGC against ZNF550,-0.438
6,UUGCAUUUUAUCACAGUAG against LY96,-0.122
7,UGCGUGUCUUCUUUAACCU against FAM174B,-0.0387
8,AUUGUUAUAGAAGCGGUCU against SPA17,-0.602
9,UGUGCGAGAACAUUCCUGC against HIP1R,0.0278
10,UAACAUCUUGGAGCACUAC against CCDC54,-0.239
11,UAAGGAUAUUUGCUAAGGC against HMGCLL1,-0.796
12,UGAGCAAGGUCUCCAAUCC against SH3RF3,-0.33
13,UAUAUGUCUUGAUUAUCCU against NMS,0.309
14,AUAUCUACGAUCUAUAUCU against LOC645553,0.695
15,UUGAAGUUCAUUAGUCUCC against AK5,-0.322
16,UAUUAUUCGACUCAUGGUC against EFCAB2,-2.54
17,UCAUGAUCUAUGUAGCCCG against ODF3L1,-2.53
18,AACUUGAGGAGGGUAAGUG against SERPINF2,-2.44
19,UUAACUUUCUCGAUAGAAC against SLC45A2,0.853
20,UUCCUUGGAGCUGGGAUCU against PSORS1C1,-1.32
21,UCAUUAGUAAUAUCGUCGG against HSP90AA1,-0.64
22,UCUUGACUGACUUUCUUCU against FAM173B,-2.2
23,UAUGGGACACUUAUUGGAG against PVRIG,-0.543

row,Sequence,seed-corrected z-score
1,UCUAGUACUACAUUGGCUU against FLJ32255,-1.66
2,UAAGAUUGGAGAGAUUGCC against SLC10A4,0.287
3,UAUCCAUUUUCCUCUAUCC against FGF10,-0.261
4,AAGGUAAACAUGUUCUCGC against TARSL2,0.287
5,UCACCUUCCGCUUCGACUU against FAM181B,2.19
6,UUACUUAGAGGAGAUACCA against IGFBP7,-0.294
7,UUAGUUUCUACAUUAUUGU against ENTPD1-AS1,0.559
8,UUCUGGAGCAGUUCGACAG against CNPPD1,0.781
9,AACGGGAACACCGACAACA against OPRL1,-0.00815
10,UAUGGUGUAAGUUUUCGGG against FARSB,0.451
11,AUGGCUUCAACAAGCAUCU against HGH1,-0.109
12,UGAGCUCUGAGAAUUGAGG against POM121,0.483
13,UCCGCUUUAACCCUGCUUC against PRDM2,-0.723
14,AAUCUUGCAAGGUUACUAC against USP33,-1.31
15,UCAAGGACCAGGCCGUUUU against ALG1L3P,1.09
16,ACGAUUACAACUUCGAUCC against DOCK7,1.63
17,UUUUAUUUUCACAGUAGCA against LOC441239,0.865
18,UUCUGGUUUGUUUUCAGGC against BAG3,-2.98
19,UUCAGUUUAAAAUCGUUUC against CENPL,0.133
20,AUGGGAGUCACAACAGUGU against OR10A5,-9.99
21,UUUGGUGAUUUCAUAAUCC against PCDH18,-0.027
22,AUAAGUUGCAGCAAAAUCC against MAB21L1,-0.725
23,UCAGAGAUCAAAGAGAAGU against TUBB4A,0.356

row,Sequence,seed-corrected z-score
1,ACUAGAAUCAAUAAGGAUG against TMEM243,-0.708
2,UACGAUUCUUGAGUGGAAG against BACH1,0.239
3,UUCUUGAACUGUCUAAACC against CERKL,0.919
4,UUUUAUUCGAAAUUCUGCA against ITGB1BP1,0.195
5,UUCUCUAUCUCAUGAAUCC against RAB19,0.0141
6,AUCGGAUACCGUGAGAUCC against OXA1L,0.367
7,UCUGUGGAUACUGAUAUUC against NRG1,1.7
8,AACGUGUCACCACAUAUGG against MAPK10,-2.05
9,UAGGGUUGGACUUUUUGUC against CYB5R3,0.597
10,AAGGCUCUGACAACGAUUC against LMNB1,-1.07
11,UUACGUAAUCCAGGGAUCG against LANCL2,-1.2
12,UAUAAGUAAGCCUAGCUUG against C16orf54,0.684
13,UCUGCUUGUAGUGAAAGUC against DUSP9,-3.42
14,CGCGUACUGACGGAAACAC against RPS29P3,0.649
15,UUAAUUCUCGGAUGUGCUC against ANXA11,0.143
16,UUGUAUACAAGUGUCCACC against KCTD6,-2.54
17,UGAUAUUUUGGUGCGUUGU against FBXO45,0.68
18,UUUUGGGCCUCUGAACUCC against LCE1B,0.31
